Among the data in PubChem BioAssay AID2669 (National Center for Advancing Translational Sciences (NCATS), 2010) are Potency values, retold here.

Records with an inconclusive call do not appear. Entries that show only a call come without a potency. The source made the active and inactive calls. Calls follow the shape of the dose curve; as a rule, active = well fitted inhibition curve with a large enough effect; inconclusive = small, poorly fitted or top-dose-only effect, or effect the other way; inactive = flat fitted curve, though single readings scatter.

The assay is described as follows: qHTS Assay Multiplex Screening to Identify Dual Action Probes in a Cell Model of Huntington: Cytoprotection (Protease relase). As to conditions: PC12 HttQ103 cells, Cytotox-Glo protease release, 40 h; series mostly up to 46.1 µM. From the text: NIH Chemical Genomics Center [NCGC]
NIH Molecular Libraries Probe Production centers Network [MLPCN]
Assay Submitter (PI): Wei Zheng
Huntington's disease is a neurodegenerative disorder caused by a trinucleotide repeat expansion in Exon 1 of the Huntingtin gene. The CAG trinucleotide encodes glutamine and polyglutamine expansions cause cell death in selective areas of the brain. Huntington polyglutamine repeats have the tendency to form aggregates which are observable in later stages of the disease. The exact nature of the aggregates, whether toxic, protective, or insignificant, is unclear.
A stable PC12 cell line containing a gene fusion of Exon 1 of the Huntingtin gene linked to GFP under the control of the inducible ecdysone promoter were used as the cell-based model of Huntington Disease for high throughput screening. Exon 1 of the Huntingtin gene contained an expansion of 103 polyglutamines (Q103) which, when expressed, caused cell death and distinct, bright GFP aggregates. The amount of cell death and the size and intensity of GFP aggregates increased over time and induction level. In the primary screen, cell death were quantified with a measurement of ATP content in the cells. A maximal 40-50% of cell death was observed when the Huntington gene was induced in this cell line.
We optimized this assay in a homogeneous 1536 well format. A quantitative high throughput screen (qHTS) was conducted on the PC12 cells which were induced to express the toxic fusion construct. Small molecules which prevented cell death were considered hits, and were further studied. The present assay is an alternate assay for cytoprotection using Promega's Cytotox-Glo reagent.
PC12 cells stably containing a construct with an ecdysone inducible promoter expressing GFP fused to the exon 1 of HTTQ103 (Huntington protein which containing a 103 ployglutamine expansion) were used.
NCGC Assay Protocol Summary:
Sequence, Parameter, Description
1, Reagent, 5 uL 1500 cells/well 1536 TC treated White clear bottom plate
2, Compound, 23 nL Tebufenozide inducer (100 nM final) to all columns
3, Compound, 23 nL 40 uM to 0.5 nM Libraries
5, Reagent, 2 ul Promega's Cytotox-Glo assay reagent
6, Detector, 4 sec integration with a Viewlux Luminescent
Media consisted of phenol red free DMEM + 5% equine serum (Hyclone # SH30072.03 ), 5% supplemented Bovine Calf Serum (Hyclone # SH30074.03 ), 1x pen/strep, no G418
Turning to `CC[C@]1(C2=NCCN2)Cc2ccccc2O1`, the Potency entry was “inactive”.

Regarding `CCC(C)C(=O)OC1C(O)C2C(CN3CC(C)CCC3[C@]2(C)O)C2C[C@]34O[C@@]5(O)C(OC(=O)C(C)(O)CC)CCC3(C)C5C(OC(C)=O)C(OC(C)=O)C4[C@@]21O` (some centres not stated), the Potency result is “inactive”.

Take `C[C@@]1(CO)[C@H](O)CC[C@@]2(C)[C@H]1CC[C@H]1C[C@@H]3C[C@@]12CC[C@]3(O)CO`: the Potency result was “inactive”.

Consider `NC(=O)c1sc2nc3c(c(-c4cccs4)c2c1N)CCCC3`, for which the Potency result is “inactive”.

With `C[C@H]1CC[C@@]2(NC1)O[C@@H]1C[C@H]3[C@@H]4CC=C5C[C@@H](O)CC[C@]5(C)[C@@H]4CC[C@]3(C)[C@@H]1[C@@H]2C`, the Potency entry is “inactive”.

On to `O=C1C=C2C=C[C@H]3C[C@@]2(O1)[C@H]1CCCCN31`, for which the Potency was 794 nM (active).

For `Oc1cc(Cl)ccc1Oc1ccc(Cl)cc1Cl`, the Potency result is “inactive”.
